The record followed here is PubChem BioAssay AID485284 (NMMLSC, 2010).

Potency and affinity values are given separately.

A short description of this assay: loss of vesicle association with mouse CD8+ T cells – mouse 2C CD8+ T cells, flow cytometry, dose response (AID 485284).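 Also: drosophila derived vesicles carrying Ld MHC with QL9 peptide plus B7-1 and ICAM-1; vesicle binding seen as anti-B7-1 PE fluorescence on CD8 gated cells.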 The conditions noted are these: 2C mouse CD8+ T cell-exosome binding; at 45 µM (top of the series).
`O=C(Cc1ccc2c(c1)OCCO2)Nc1cccc(S(=O)(=O)N2CCOCC2)c1`: the binding remaining, % of control is 135%.
The value for `O=C1CC(c2nc3ccccc3[nH]2)CN1Cc1ccccc1` (stereo not drawn) was 207%.
With `CCOC(=O)N1CCN(Cc2nc(-c3ccc(C)cc3)no2)CC1`, the binding remaining, % of control turned out to be 78.4%.
In the case of `O=C(NC(=S)NCc1ccco1)c1ccc(Br)cc1`, the binding remaining, % of control came out at 136%.
As for `COc1ccc(NC(=O)[C@@H](NC(=O)c2ccccc2F)C(C)C)cc1S(=O)(=O)N1CCOCC1`, the binding remaining, % of control came out at 84.7%.
The value for `Cc1ccc(C(C)n2cc(C(=O)NCCN3CCN(C)CC3)nn2)cc1` (stereo not drawn) was 144%; that for `COC(=O)CN1C(=S)N(C)C(=O)C1CC(=O)Nc1ccccc1` (stereo not drawn) was 123%.
For `COc1ccc([N+](=O)[O-])cc1NC(=O)c1ccc(N(Cc2ccccc2C)S(C)(=O)=O)cc1`, the binding remaining, % of control turned out to be 99.1%.
`Cc1ccc(S(=O)(=O)c2c(N)n(NC(=O)c3ccccc3C)c3nc4ccccc4nc23)cc1`: the binding remaining, % of control came to 100%.
`CN1CCN(C(=O)c2cc3ccccc3cc2O)CC1`: the binding remaining, % of control is 178%.
Regarding `COc1ccccc1C(=O)COC(=O)C1CCN(S(=O)(=O)c2ccc(C)c(C)c2)CC1`, the binding remaining, % of control stood at 24.2%.
Take `COc1ccc(CNC(=O)COC(=O)CCN2C(=O)C3CC=CCC3C2=O)cc1OC` (stereo not drawn): the binding remaining, % of control turned out to be 190%.
Take `COc1ccc(NC(=O)COC(=O)c2cc(Cl)ccc2O)cc1S(=O)(=O)N1CCCCC1`: the binding remaining, % of control came out at 75.3%.
Consider `CCOC(=O)Nc1sc(C)c(C)c1C(N)=O`, for which the binding remaining, % of control was 103%.
For the compound `CCOc1ccc(NC(=O)CN(C)C(=O)C2CC(=O)N(Cc3ccco3)C2)cc1OCC` (stereo not drawn), the binding remaining, % of control was 145%.
Turning to `COc1ccc(NC(=O)CC2C(=O)N(Cc3ccccc3)C(=S)N2CCN2CCOCC2)cc1` (stereo not drawn), the binding remaining, % of control was 106%.
Consider `CC1CCC(NC(=O)CN2C(=O)NC3(CCCCCC3)C2=O)CC1` (stereo not drawn), for which the binding remaining, % of control is 101%.
With `Cc1ccc(S(=O)(=O)Nc2c3ccccc3nc(=O)n2-c2ccccc2)cc1`, the binding remaining, % of control amounted to 71.8%.
Consider `CCCc1cc(=O)[nH]c(SCC(=O)N2c3ccccc3CC2C)n1` (stereo not drawn), for which the binding remaining, % of control was 126%.
The value for `Cc1nc2sc(C(c3ccccc3)N3CCN(c4ccccc4F)CC3)c(O)n2n1` (stereo not drawn) was 163%; that for `COc1cc(OC)c2cc(C(=O)N[C@H](C(=O)N3CCC[C@H]3C(=O)O)C(C)C)n(C)c2c1` was 99.6%; that for `COc1ccc(OC)c(NC(=O)CCN2CCCCC2)c1` was 220%.
For `C/C(=N\NC(=O)c1ccco1)c1cc2ccccc2o1`, the binding remaining, % of control worked out at 160%.
Regarding `COc1ccc([C@H]2CC(=O)C=C(c3cccc(Cl)c3)C2)cc1`, the binding remaining, % of control turned out to be 141%.
Then `O=C(NNC(=S)NC(=O)c1ccco1)c1ccc(F)cc1`, with 159%; and `CCN(Cc1ccccc1)C(=O)c1ccc(C)c(S(=O)(=O)N2CCCCC2)c1`, with 92.8%.
The value for `CN1CCN(S(=O)(=O)c2ccc(C(=O)Nc3ccccc3)cc2)CC1` was 124%; that for `C[N+]1(C)CC2([N+](=O)[O-])CC=C(Oc3ccccc3)C([N+](=O)[O-])(C2)C1` (stereo not drawn) was 24.8%; that for `COc1ccc(/C=C2\SC(N3CCc4ccccc4C3)=NC2=O)cc1OC` was 18.6%.
For `O=C(Nc1ncc([N+](=O)[O-])s1)c1cccs1`, the binding remaining, % of control worked out at 56.8%.
As for `COc1ccc(NC(=O)CN2CCN(S(=O)(=O)c3ccc(Cl)cc3)CC2)cc1`, the binding remaining, % of control amounted to 79.2%.
`O=C(c1ccco1)N1CCN(C(c2ccccc2Cl)c2nnnn2Cc2ccco2)CC1` (stereo not drawn): the binding remaining, % of control stood at 17.4%.
As for `Cc1ccsc1C(=O)OCC(=O)N1CCN(c2ccccc2)CC1`, the binding remaining, % of control is 129%.
